In PubChem BioAssay:
Active and inactive are the calls of the source.

Assays:
[1] = system: PRMT1 (protein arginine N-methyltransferase 1); assay: PRMT1 binders on small-molecule microarrays, primary screen, biochemical, small-molecule microarray, 635 nm fluorescence (AID 1088); conditions: small-molecule microarray binding, higher = more signal;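 further: binding of Prmt1 protein to compounds spotted on small-molecule microarray slides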
[2] = yeast growth modulation, basal conditions, primary screen, YJM789 clinical isolate, OD600, 24 h (AID 1089);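 further: growth of clinical yeast isolate S. cerevisiae YJM 789 seeded 1000 cells per well; test concentration not given here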; conditions: S. cerevisiae YJM789 growth, higher = more signal, called active from +8 up or from −8 down
[3] = fission yeast growth modulation, primary screen, strain 972, OD600, 24 h, no modulator (AID 1090);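 further: basal condition with compound alone and no growth modifier present; test concentration not given here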; conditions: S. pombe 972 growth, higher = more signal, called active from +8 up or from −8 down
[4] = S. cerevisiae growth modulation with rapamycin, primary screen, strain BY4716, OD600, 96 h (AID 1091); conditions: higher = more signal, called active from +8 up or from −8 down; further: test concentration not given here
[5] = target: Torsin-1A-interacting protein 2 (Homo sapiens) (UniProt Q8NFQ8); assay: LULL1 binders on small-molecule microarray, primary screen, cell lysate, human LULL1 lysate, 635/667 nm fluorescence (AID 1092); conditions: hLULL1 lysate binding, 635 nm fluorescence, higher = more signal;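 further: probe is lysate of COS7 cells overexpressing human LULL1; score merges per-feature 667 nm fluorescence with signal-to-noise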
[6] = E. coli growth modulation, two-sided OD650, primary screen, E. coli filamentation project, strain DRC41, 24 h (AID 1093); conditions: OD650, 24 h, higher = more signal, called active from +8 up or from −8 down;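 further: MC1000 strain lacking acrAB efflux and sulA so SOS filamentation is blocked; test concentration not given here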
[7] = small-molecule microarray binders of probe aLefty2, primary screen, biochemical, biotinylated probe, 635/667 nm fluorescence (AID 1094); conditions: higher = more signal;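 further: score merges spot fluorescence near 667 nm with spot signal-to-noise ratio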
[8] = system: Noggin (protein binding on small-molecule microarray); assay: Noggin binders on small-molecule microarray, primary screen, biochemical, 635/667 nm fluorescence (AID 1095); conditions: 635 nm fluorescence, higher = more signal;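 further: score merges 667 nm feature fluorescence with signal to noise over triplicate slides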
[9] = target: Neurogenic locus notch homolog protein 3 (Homo sapiens) (UniProt Q9UM47); assay: NOTCH3 binders on small-molecule microarray, primary screen, biochemical, 635/667 nm fluorescence (AID 1096); conditions: NOTCH3 binding, 635 nm fluorescence, higher = more signal
[10] = small-molecule microarray binders of probe aEGFR, primary screen, biochemical, biotinylated probe, 635/667 nm fluorescence (AID 1097); conditions: higher = more signal;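 further: probe is a biotinylated anti-EGFR antibody binding compounds printed on slides; score combines fluorescence near 667 nm and signal to noise of each spot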
[11] = system: Plasmodium falciparum Sir2 (PF13_0152, Sir2A); assay: pfSir2 binders on small-molecule microarrays, primary screen, biochemical, small-molecule microarray, 635 nm fluorescence (AID 1098); conditions: small-molecule microarray binding, fluorescence 635 nm; higher = more signal;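 further: score merges spot fluorescence intensity with its signal-to-noise ratio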
[12] = small-molecule microarray binders of probe aDKK1, primary screen, biochemical, biotinylated probe, 635/667 nm fluorescence (AID 1099); conditions: higher = more signal;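 further: score merges 667nm spot fluorescence with signal to noise across triplicate slides; reference of the scale not given here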
[13] = small-molecule microarray binders of probe aCHRDL2, primary screen, biochemical, biotinylated probe, 635/667 nm fluorescence (AID 1100); conditions: higher = more signal
[14] = splicing luciferase reporter signal modulators, primary screen, spliceosome inhibition project, cell-based, HEK293, splice +/- reporter (AID 1101); conditions: luminescence, 24 h, higher = more signal, called active from +8 up or from −8 down;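 further: HEK293 cells carrying a splicing-competent luciferase reporter gene; test concentration not given here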
[15] = target: Fibroblast growth factor 10 (Homo sapiens) (UniProt O15520); assay: FGF10 binders on small-molecule microarrays, primary screen, biochemical, small-molecule microarray, 635 nm fluorescence (AID 1102); conditions: FGF10 binding, fluorescence 635 nm, higher = more signal
[16] = system: glycogen synthase kinase-3 (GSK3A per assay name; protocol says GSK3B); assay: GSK3 binders on small-molecule microarrays, primary screen, biochemical, small-molecule microarray, 635 nm fluorescence, GSK3A (AID 1103); conditions: small-molecule microarray binding, fluorescence 635 nm; higher = more signal; further: the record names both GSK3A and GSK3B
[17] = target: Epidermal growth factor receptor (Homo sapiens) (UniProt P00533); assay: EGFR binders on small-molecule microarrays, primary screen, biochemical, small-molecule microarray, 635 nm fluorescence (AID 1104); conditions: EGFR binding, higher = more signal;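 further: score merges 667 nm emission intensity with spot signal to noise over triplicate slides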
[18] = target: Follistatin-related protein 3 (Homo sapiens) (UniProt O95633); assay: FSTL3 binders on small-molecule microarrays, primary screen, biochemical, small-molecule microarray, 635 nm fluorescence (AID 1105); conditions: FSTL3 binding, higher = more signal;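 further: score merges emission near 667 nm and signal to noise per printed spot across three slides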
[19] = target: Dickkopf-related protein 1 (Homo sapiens) (UniProt O94907); assay: DKK1 binders on small-molecule microarrays, primary screen, biochemical, small-molecule microarray, 635 nm fluorescence scan (AID 1106); conditions: DKK1 binding, higher = more signal;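 further: score merges emission near 667 nm with signal to noise over three replicate slides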
[20] = system: Inhibin beta A chain (activin A); assay: INHBA (activin A) binders on microarrays, primary screen, biochemical, small-molecule microarray, 635 nm fluorescence scan (AID 1107); conditions: small-molecule microarray binding, higher = more signal;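 further: mouse activin A protein probed at 4.33 µg/mL on printed slides; score merges bound-protein fluorescence near 667 nm with spot signal-to-noise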

Sequence of Dickkopf-related protein 1 (Homo sapiens) (O94907 whole entry, looked up): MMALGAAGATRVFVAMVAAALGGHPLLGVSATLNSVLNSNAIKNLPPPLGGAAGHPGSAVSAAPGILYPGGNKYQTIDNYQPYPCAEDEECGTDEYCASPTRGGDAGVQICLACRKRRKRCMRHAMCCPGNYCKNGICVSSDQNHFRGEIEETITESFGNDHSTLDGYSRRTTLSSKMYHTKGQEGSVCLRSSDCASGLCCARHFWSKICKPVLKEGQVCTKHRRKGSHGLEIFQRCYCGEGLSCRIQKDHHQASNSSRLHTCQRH
Sequence of Torsin-1A-interacting protein 2 (Homo sapiens) (Q8NFQ8 whole entry, looked up): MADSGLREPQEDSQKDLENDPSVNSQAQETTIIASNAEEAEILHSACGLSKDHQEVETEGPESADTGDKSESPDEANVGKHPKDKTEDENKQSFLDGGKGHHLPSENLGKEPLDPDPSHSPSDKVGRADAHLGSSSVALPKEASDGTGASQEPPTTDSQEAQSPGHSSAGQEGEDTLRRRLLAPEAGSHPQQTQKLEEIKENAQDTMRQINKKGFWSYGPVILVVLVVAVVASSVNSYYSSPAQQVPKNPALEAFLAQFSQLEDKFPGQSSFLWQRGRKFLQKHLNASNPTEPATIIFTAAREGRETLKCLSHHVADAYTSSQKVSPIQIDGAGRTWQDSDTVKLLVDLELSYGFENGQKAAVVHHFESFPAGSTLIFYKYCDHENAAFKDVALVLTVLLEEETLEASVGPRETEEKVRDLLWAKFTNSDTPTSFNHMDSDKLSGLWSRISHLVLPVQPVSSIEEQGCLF
Sequence of Epidermal growth factor receptor (Homo sapiens) (P00533 whole entry, looked up): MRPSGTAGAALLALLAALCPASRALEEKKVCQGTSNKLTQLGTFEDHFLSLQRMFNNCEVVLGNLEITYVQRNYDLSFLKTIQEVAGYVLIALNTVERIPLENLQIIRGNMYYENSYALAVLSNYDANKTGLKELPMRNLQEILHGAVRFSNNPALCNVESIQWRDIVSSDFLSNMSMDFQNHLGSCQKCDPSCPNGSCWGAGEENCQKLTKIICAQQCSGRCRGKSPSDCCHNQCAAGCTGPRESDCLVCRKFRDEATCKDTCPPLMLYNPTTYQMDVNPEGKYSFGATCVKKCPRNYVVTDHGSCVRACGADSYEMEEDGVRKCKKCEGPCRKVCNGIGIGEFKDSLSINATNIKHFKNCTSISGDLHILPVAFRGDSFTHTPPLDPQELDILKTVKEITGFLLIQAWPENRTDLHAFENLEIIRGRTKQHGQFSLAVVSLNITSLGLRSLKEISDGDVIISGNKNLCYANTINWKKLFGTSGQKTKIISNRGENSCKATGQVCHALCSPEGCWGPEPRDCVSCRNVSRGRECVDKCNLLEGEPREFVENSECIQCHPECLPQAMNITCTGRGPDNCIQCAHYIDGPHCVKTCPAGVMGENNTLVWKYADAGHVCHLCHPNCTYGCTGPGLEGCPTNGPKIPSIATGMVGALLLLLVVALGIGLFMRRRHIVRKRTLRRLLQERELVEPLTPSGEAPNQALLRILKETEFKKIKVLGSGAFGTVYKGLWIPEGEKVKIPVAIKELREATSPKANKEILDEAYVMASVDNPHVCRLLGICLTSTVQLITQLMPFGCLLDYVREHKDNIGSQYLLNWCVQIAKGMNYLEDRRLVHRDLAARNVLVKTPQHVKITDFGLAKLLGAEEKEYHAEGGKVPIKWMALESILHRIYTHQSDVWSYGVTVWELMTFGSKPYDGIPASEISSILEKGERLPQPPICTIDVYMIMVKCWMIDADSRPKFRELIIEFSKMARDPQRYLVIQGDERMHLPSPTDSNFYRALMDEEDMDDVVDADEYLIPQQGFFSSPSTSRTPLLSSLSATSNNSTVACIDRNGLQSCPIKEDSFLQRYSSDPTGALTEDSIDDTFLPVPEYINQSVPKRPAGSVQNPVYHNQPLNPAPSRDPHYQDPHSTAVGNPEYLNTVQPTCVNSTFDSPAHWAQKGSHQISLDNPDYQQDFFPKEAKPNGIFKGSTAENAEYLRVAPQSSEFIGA
Sequence of Follistatin-related protein 3 (Homo sapiens) (O95633 whole entry, looked up): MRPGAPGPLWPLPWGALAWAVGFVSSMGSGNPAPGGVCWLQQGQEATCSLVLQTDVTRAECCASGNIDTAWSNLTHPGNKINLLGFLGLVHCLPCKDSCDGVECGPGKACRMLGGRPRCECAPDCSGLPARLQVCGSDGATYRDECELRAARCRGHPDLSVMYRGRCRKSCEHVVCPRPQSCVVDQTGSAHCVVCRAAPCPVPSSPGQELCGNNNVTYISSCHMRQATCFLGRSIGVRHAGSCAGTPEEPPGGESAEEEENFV
Sequence of Fibroblast growth factor 10 (Homo sapiens) (O15520 whole entry, looked up): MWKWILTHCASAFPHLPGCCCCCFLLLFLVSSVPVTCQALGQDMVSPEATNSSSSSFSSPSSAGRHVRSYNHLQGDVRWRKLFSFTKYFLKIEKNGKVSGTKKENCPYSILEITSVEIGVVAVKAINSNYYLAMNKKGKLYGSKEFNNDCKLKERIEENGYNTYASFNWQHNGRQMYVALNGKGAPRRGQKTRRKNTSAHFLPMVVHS
Sequence of Neurogenic locus notch homolog protein 3 (Homo sapiens) (Q9UM47 whole entry, looked up): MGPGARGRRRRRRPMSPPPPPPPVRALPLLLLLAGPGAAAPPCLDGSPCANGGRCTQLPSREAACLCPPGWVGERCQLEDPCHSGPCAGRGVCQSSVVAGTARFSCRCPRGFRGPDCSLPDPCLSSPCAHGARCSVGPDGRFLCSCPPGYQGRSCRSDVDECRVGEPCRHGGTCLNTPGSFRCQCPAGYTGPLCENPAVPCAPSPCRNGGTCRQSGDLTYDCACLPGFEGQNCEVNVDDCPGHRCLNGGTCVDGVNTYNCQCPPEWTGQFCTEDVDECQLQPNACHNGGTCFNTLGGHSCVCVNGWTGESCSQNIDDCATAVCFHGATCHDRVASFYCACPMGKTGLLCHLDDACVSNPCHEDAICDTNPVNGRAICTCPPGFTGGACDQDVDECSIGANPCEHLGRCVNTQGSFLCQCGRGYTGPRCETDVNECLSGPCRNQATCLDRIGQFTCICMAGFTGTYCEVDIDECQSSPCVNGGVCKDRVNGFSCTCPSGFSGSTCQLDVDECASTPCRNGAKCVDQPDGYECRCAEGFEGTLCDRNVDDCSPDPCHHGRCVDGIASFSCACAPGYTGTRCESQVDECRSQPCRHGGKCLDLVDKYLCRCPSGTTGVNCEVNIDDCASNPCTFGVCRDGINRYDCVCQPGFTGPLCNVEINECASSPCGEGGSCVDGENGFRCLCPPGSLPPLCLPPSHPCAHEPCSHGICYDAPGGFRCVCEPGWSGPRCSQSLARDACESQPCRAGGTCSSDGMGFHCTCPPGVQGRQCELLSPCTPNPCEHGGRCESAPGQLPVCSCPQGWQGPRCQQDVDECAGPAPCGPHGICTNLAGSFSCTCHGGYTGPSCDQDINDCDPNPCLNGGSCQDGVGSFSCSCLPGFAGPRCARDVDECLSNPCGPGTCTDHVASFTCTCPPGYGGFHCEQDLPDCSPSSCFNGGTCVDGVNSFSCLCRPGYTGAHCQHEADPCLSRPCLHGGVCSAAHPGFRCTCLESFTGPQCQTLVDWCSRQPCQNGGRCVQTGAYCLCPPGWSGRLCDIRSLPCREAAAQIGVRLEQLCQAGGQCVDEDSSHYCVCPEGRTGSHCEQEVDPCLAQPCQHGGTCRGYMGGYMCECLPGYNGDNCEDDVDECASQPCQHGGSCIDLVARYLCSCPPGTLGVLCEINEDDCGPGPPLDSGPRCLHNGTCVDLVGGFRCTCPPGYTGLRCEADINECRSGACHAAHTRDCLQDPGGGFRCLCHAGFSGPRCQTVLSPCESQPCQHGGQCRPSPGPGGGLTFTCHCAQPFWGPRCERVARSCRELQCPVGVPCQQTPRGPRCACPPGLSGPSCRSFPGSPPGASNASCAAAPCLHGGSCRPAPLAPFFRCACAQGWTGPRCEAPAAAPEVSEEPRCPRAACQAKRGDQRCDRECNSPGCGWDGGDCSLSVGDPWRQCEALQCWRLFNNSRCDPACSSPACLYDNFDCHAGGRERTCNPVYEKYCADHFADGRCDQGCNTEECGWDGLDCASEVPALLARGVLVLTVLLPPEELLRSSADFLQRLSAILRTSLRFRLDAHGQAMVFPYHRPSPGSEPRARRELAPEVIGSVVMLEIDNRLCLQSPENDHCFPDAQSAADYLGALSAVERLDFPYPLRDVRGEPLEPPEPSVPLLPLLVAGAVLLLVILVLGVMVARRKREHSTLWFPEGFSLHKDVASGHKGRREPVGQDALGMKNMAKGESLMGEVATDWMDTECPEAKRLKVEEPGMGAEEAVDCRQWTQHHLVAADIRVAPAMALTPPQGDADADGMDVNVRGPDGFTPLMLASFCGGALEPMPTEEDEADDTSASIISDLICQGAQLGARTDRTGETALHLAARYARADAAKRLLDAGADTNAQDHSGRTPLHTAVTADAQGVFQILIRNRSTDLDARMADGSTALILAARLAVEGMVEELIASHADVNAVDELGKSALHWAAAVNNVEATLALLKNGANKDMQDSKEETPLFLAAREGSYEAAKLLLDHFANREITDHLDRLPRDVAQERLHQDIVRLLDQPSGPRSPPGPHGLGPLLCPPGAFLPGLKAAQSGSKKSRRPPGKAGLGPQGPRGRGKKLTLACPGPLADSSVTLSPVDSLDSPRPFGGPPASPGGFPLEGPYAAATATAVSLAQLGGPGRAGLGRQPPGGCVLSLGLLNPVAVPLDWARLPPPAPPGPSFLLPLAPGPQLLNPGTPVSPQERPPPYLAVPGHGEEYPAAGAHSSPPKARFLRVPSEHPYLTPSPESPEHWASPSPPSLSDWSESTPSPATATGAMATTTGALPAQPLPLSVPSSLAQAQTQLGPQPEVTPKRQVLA

In the case of COc1ccc(C#Cc2ccc3c(c2)[C@]2(C(=O)N3)[C@H](C(=O)N3CCc4cc(OC)c(OC)cc4C3)[C@H]3C(=O)O[C@H](c4ccccc4)[C@H](c4ccccc4)N3[C@@H]2c2ccc(OCCO)cc2)cc1, the composite z-score [1] is reported as 1.55, the z-score [2] is reported as 3.09 (inactive) and the z-score [3] is reported as 2.07 (inactive). For the same compound, the z-score [4] was 6.17 (inactive), the composite z-score [5] was 2.51 and the z-score [6] was 1.9 (inactive). The composite z-score [7] was -0.0728, the composite z-score [8] was 1.48 and the composite z-score [9] was 1.17. The composite z-score [10] was 0.102, the composite z-score [11] was 1.07 and the composite z-score [12] was -0.029. For the same compound, the composite z-score [13] was -0.13, the z-score [14] was 0.8 (inactive) and the composite z-score [15] was 1.29. The composite z-score [16] was 1.27, the composite z-score [17] was 0.504 and the composite z-score [18] was 1.08. The composite z-score [19] was 0.671 and the composite z-score [20] was 0.0787.

With C=CCC(OC(C)=O)[C@@H]1[C@@H](N(Cc2cc3ccccc3o2)C(=O)c2cccc3ccccc23)c2cc(OCCCO)ccc2N1C(=O)Cc1ccc(OC)cc1 (stereo not given in full) the composite z-score [1] was 0.21, the z-score [2] was -0.0559 (inactive) and the z-score [3] was -0.28 (inactive). For the same compound, the z-score [4] was 0.351 (inactive), the composite z-score [5] was 1.33 and the z-score [6] was -0.829 (inactive). It also gave a composite z-score [7] of -0.0745, a composite z-score [8] of 0.342 and a composite z-score [9] of -0.351. The composite z-score [10] was -0.0967, the composite z-score [11] was 0.495 and the composite z-score [12] was 0.136. The composite z-score [13] was 0.0527, the z-score [14] was -1.04 (inactive) and the composite z-score [15] was 0.568. For the same compound, the composite z-score [16] was 0.12, the composite z-score [17] was 0.24 and the composite z-score [18] was 0.579. For the same compound, the composite z-score [19] was 0.429 and the composite z-score [20] was 1.2.

For COC(=O)[C@@]1(Cc2ccc(OC)cc2)[C@H]2c3cc(C(=O)N4CCCC4)n(CCN4CCOCC4)c3C[C@H]2CN1C(=O)c1ccccc1, the composite z-score [1] was 0.57, the z-score [2] was -0.674 (inactive) and the z-score [3] was 1.15 (inactive). For the same compound, the z-score [4] was -1.32 (inactive), the composite z-score [5] was 3.66 and the z-score [6] was -0.22 (inactive). The composite z-score [7] was 1.73, the composite z-score [8] was 0.398 and the composite z-score [9] was 0.937. It also gave a composite z-score [10] of 1.23, a composite z-score [11] of 1.25 and a composite z-score [12] of 2.6. For the same compound, the composite z-score [13] was 1.52, the z-score [14] was 0.0643 (inactive) and the composite z-score [15] was 1.35. The composite z-score [16] was 0.325, the composite z-score [17] was 0.947 and the composite z-score [18] was 0.629. It also gave a composite z-score [19] of -0.138 and a composite z-score [20] of 0.492.

In the case of C=CCOC(=O)[C@H]1[C@@H]2C(=O)O[C@@H](c3ccccc3)[C@@H](c3ccccc3)N2[C@@H](c2ccc(OCCOC(=O)[C@H]3C[C@H]4C(=O)N[C@@H](CCCC[N+](C)(C)C)C(=O)N4[C@H]3c3ccc(O)cc3)cc2)[C@]12C(=O)Nc1ccccc12, the composite z-score [1] is reported as -0.146, the z-score [2] is reported as -0.193 (inactive) and the z-score [3] is reported as -2.55 (inactive). For the same compound, the z-score [4] was -1.05 (inactive), the composite z-score [5] was 1.68 and the z-score [6] was -0.405 (inactive). The composite z-score [7] was 0.126, the composite z-score [8] was 1.08 and the composite z-score [9] was 0.321. It also gave a composite z-score [10] of -0.194, a composite z-score [11] of 1.63 and a composite z-score [12] of -0.194. The composite z-score [13] was -0.135, the z-score [14] was -1.08 (inactive) and the composite z-score [15] was 0.507. The composite z-score [16] was -0.112, the composite z-score [17] was -0.229 and the composite z-score [18] was 0.563. It also gave a composite z-score [19] of 0.387 and a composite z-score [20] of -0.196.

In the case of C=CCC(OC(C)=O)[C@@H]1[C@@H](N(Cc2ccc(-c3ccccc3)cc2)C(=O)c2ccc(C)cc2)c2cc(OCCCO)ccc2N1C(=O)Cc1ccc(OC)cc1 (stereo not given in full), the composite z-score [1] is reported as 1.1, the z-score [2] is reported as -2.3 (inactive) and the z-score [3] is reported as -1.13 (inactive). The z-score [4] was -0.713 (inactive), the composite z-score [5] was 0.178 and the z-score [6] was 1.26 (inactive). It also gave a composite z-score [7] of -0.166, a composite z-score [8] of 0.0438 and a composite z-score [9] of 0.338. The composite z-score [10] was -0.109, the composite z-score [11] was 1.36 and the composite z-score [12] was -0.0745. The composite z-score [13] was -0.216, the z-score [14] was -1.03 (inactive) and the composite z-score [15] was 0.191. It also gave a composite z-score [16] of -0.159, a composite z-score [17] of 0.0485 and a composite z-score [18] of 0.0762. For the same compound, the composite z-score [19] was 0.22 and the composite z-score [20] was 1.23.

For Cc1cc(C)c(C(O)C2C=CC3C(=O)NC(=O)C3N2Nc2ccccn2)c(C)c1 (stereo not given), the composite z-score [1] was 0.442, the z-score [2] was 0.441 (inactive) and the z-score [3] was 1.11 (inactive). For the same compound, the z-score [4] was 0.415 (inactive), the composite z-score [5] was 1.65 and the z-score [6] was -1.16 (inactive). The composite z-score [7] was 0.0961, the composite z-score [8] was 0.0197 and the composite z-score [9] was 0.525. It also gave a composite z-score [10] of 0.0221, a composite z-score [11] of -0.0405 and a composite z-score [12] of 0.118. For the same compound, the composite z-score [13] was 0.862, the z-score [14] was 1.43 (inactive) and the composite z-score [15] was 0.158. The composite z-score [16] was 0.22, the composite z-score [17] was -0.373 and the composite z-score [18] was 0.547. The composite z-score [19] was -0.669 and the composite z-score [20] was 0.838.

In the case of CCOC(=O)C=Cc1cccc(OC)c1O, the composite z-score [1] is reported as 0.124, the z-score [2] is reported as -9.3 (active) and the z-score [3] is reported as -7.21 (inactive). The z-score [4] was -0.346 (inactive), the composite z-score [5] was 0.0496 and the z-score [6] was -0.0998 (inactive). It also gave a composite z-score [7] of -0.249, a composite z-score [8] of -1.09 and a composite z-score [9] of -0.125. It also gave a composite z-score [10] of -0.209, a composite z-score [11] of -0.0095 and a composite z-score [12] of -0.349. The composite z-score [13] was 0.165, the z-score [14] was -1.98 (inactive) and the composite z-score [15] was -0.96. For the same compound, the composite z-score [16] was -0.073, the composite z-score [17] was -1.71 and the composite z-score [18] was -0.631. The composite z-score [19] was -1.77 and the composite z-score [20] was -0.4.

For CCCC[C@H]1C[C@@H]1[C@@H]1N(P(=O)(c2ccccc2)c2ccccc2)[C@](CO)(c2ccccc2)CC12CC2, the composite z-score [1] was -0.153, the z-score [2] was -0.485 (inactive) and the z-score [3] was -0.485 (inactive). The z-score [4] was 5.22 (inactive), the composite z-score [5] was 2.51 and the z-score [6] was -1.08 (inactive). For the same compound, the composite z-score [7] was 0.325, the composite z-score [8] was -0.686 and the composite z-score [9] was -0.318. For the same compound, the composite z-score [10] was 0.0585, the composite z-score [11] was 1.09 and the composite z-score [12] was 0.639. The composite z-score [13] was 1.01, the z-score [14] was -4.35 (inactive) and the composite z-score [15] was 0.104. For the same compound, the composite z-score [16] was -0.571, the composite z-score [17] was -0.395 and the composite z-score [18] was -0.177. For the same compound, the composite z-score [19] was -1.47 and the composite z-score [20] was 0.846.

With CCCC[C@@H]1C[C@H]1[C@@H](NC(=O)c1ccccc1)c1ccccc1 the composite z-score [1] was -0.352, the z-score [2] was 0.588 (inactive) and the z-score [3] was 1.02 (inactive). The z-score [4] was 1.54 (inactive), the composite z-score [5] was 0.981 and the z-score [6] was -0.404 (inactive). The composite z-score [7] was 0.302, the composite z-score [8] was 0.226 and the composite z-score [9] was 0.571. The composite z-score [10] was 0.104, the composite z-score [11] was -0.563 and the composite z-score [12] was 0.599. For the same compound, the composite z-score [13] was 0.781, the z-score [14] was 0.308 (inactive) and the composite z-score [15] was -0.232. For the same compound, the composite z-score [16] was -0.949, the composite z-score [17] was -0.151 and the composite z-score [18] was 0.227. The composite z-score [19] was -0.256 and the composite z-score [20] was 0.582.
